Compounds with a hit are over-represented: about 3.3% of the library has one in this group of screens.
USP1 inh: inhibitors of human USP1/UAF1 deubiquitinase | O94782 | recombinant USP1/UAF1, Ub-Rhodamine cleavage fluorescence | Potency, µM (doses to about 57.1 µM), for the others: at the highest dose activity change, negative = inhibition, actives largely listed as inhibitors | 0.23% of 390,000 active; note: potency is the fitted concentration of half-maximal effect; nearly all actives have a fitted effect of over 60% in size
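USP1/UAF1 complex (1 nM) preincubated 15 min at room temperature with compound, then Ub-Rho substrate (150 nM final) added. Kinetic fluorescence at 480/540 nm over 6 reads at 60 s intervals; 50 mM HEPES pH 7.8, 0.5 mM EDTA, 0.1 mg/ml BSA, 1 mM TCEP, 0.01% Tween-20.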
PLK1 PBD block: inhibitors of human PLK1 polo-box domain binding | 2.8% of 360,000 active | Plk1 PBD binding of FITC phosphopeptide, fluorescence polarization | P53350 | Potency, µM, for the others: max response, negative = inhibition, most hits filed as inhibitors; note: potency is the fitted concentration of half-maximal effect; series mostly up to about 57 µM; nearly all actives have a fitted effect of over 65% in size
Target sequence (P53350 whole entry, looked up, the tested form may be a part): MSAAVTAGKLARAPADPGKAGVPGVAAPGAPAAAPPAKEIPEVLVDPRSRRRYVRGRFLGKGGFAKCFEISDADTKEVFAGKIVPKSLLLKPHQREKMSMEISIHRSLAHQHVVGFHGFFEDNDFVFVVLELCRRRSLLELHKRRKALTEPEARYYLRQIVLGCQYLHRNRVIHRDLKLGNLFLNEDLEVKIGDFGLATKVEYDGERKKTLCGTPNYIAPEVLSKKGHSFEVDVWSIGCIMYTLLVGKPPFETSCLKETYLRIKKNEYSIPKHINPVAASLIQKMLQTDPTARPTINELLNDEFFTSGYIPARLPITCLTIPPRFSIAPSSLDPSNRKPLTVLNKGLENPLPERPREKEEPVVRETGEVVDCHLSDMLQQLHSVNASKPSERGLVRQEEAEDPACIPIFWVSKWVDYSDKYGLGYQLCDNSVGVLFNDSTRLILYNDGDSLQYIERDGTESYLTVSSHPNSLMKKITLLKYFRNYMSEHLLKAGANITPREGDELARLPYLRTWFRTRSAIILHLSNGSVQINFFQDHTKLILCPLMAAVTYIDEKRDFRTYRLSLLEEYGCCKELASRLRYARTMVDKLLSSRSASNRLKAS
USP2a inh: inhibitors of human ubiquitin-specific protease USP2a; O75604; Potency, µM (series often up to 38.3 µM), for the others: top-dose activity change, negative = inhibition, usual class: inhibitors; USP2 core, Ub-CHOP2 coupled fluorogenic reporter, 485/531; 0.01% of 330,000 active;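 note: potency is the fitted concentration of half-maximal effect; plate controls were DMSO wells for no effect and full inhibition by NEM control for full effect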
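Deubiquitinase activity read as fluorescence (485/531 nm) after Ub-CHOP2 cleavage activates the enterokinase reporter on its substrate; USP2 core 10nM, Ub-CHOP2 and substrate 25nM each, 30min compound preincubation then 60min RT; data normalized to NEM, curves fitted.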
PI5P4K alpha inh: PI5P4K alpha (human) kinase inhibition; AID 652105; 1.2% of 330,000 active; max response, %; PI5P4Kalpha enzyme, ADP-Glo luminescence, 60 min; hits give low values; P48426; active = max response of -50% or lower; inconclusive = between -30% and -50%; inactive = -30% or higher; note: value at the top dose of about 77 µM
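ADP-Glo luminescence end-point read after a 60 min room-temperature kinase reaction of PI5P4Kalpha plus substrate, initiated with ATP at 5 microM final. Buffer: 0.038 M HEPES pH 7.4, EGTA, 0.1% CHAPS, 5% DMSO.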
WRN helicase inh: inhibitors of human WRN helicase | 0.46% of 360,000 active | WRN helicase unwinding, fluorescent forked duplex, kinetic | Q14191 | Potency, µM (highest dose often 114 µM), without a hit: at the highest dose activity change, negative = inhibition, usual class: inhibitors | AID 651768; note: potency is the fitted concentration of half-maximal effect; nearly all actives have a fitted effect of over 55% in size
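Screening of the MLSMR collection measured strand separation of a quenched forked DNA duplex (100 nM) by 20 nM WRN with 2 mM ATP, all final. Compounds were preincubated with enzyme 15 min at room temperature.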
TbPYK inh: Trypanosoma brucei pyruvate kinase inhibition, cherry-pick confirmation | Potency, µM (titrated, usually from 76.9 µM), for inactives: at the highest dose activity change, negative = inhibition, actives largely listed as inhibitors | 67% of 890 active | recombinant TbPYK, Kinase-Glo ATP luminescence | shares compounds with PLK1 PBD block; note: potency is the fitted concentration of half-maximal effect; nearly all actives have a fitted effect of over 70% in size
TbPYK ADP-Glo: orthogonal confirmation of Trypanosoma brucei pyruvate kinase inhibitors | recombinant TbPYK, ADP-Glo luminescence, 60 min | Potency, µM (top dose mostly 76.9 µM), inactives show top-dose activity change, negative = inhibition, most hits filed as inhibitors | shares compounds with PLK1 PBD block | 62% of 890 active; note: potency is the fitted concentration of half-maximal effect; nearly all actives have a fitted effect of over 75% in size
* marks the source's active call; other numbers are inactive results; ? = inconclusive; · = no result given; [ ] = dose if it differs, or a comment. Unless noted, calls come from the whole dose curve; as a rule, active = well fitted curve in the direction sought with a large enough effect; inconclusive = small, poorly fitted or top-dose-only effect, or another doubt; inactive = no such curve, though single readings can be large; an effect the other way counts as inactive or inconclusive. Unless noted, % is set by controls: 0 for no effect and ±100 for the full control effect.

SMILES	USP1 inh	PLK1 PBD block	USP2a inh	PI5P4K alpha inh	WRN helicase inh	TbPYK inh	TbPYK ADP-Glo
CCOc1ccc(C(C)NC(=S)NC2CCCCC2)cc1OCC (stereo unspecified)	-21.5%	1.0%	1.4%	11.9	4.4%	·	·
O=C(CCCN1C(=O)CCC1=O)Nc1ccc2c(c1)OCO2	-26.9%	-13.2%	1.0%	-7.0	-7.1%	·	·
COc1ccc(S(=O)(=O)NCC(c2ccco2)N2CCN(c3ccccc3F)CC2)cc1C (stereo unspecified)	1.3%	·	·	·	·	·	·
CC(OC(=O)C1=Cc2ccccc2OC1)C(=O)NCC1CCCO1 (stereo unspecified)	-12.9%	11.9µM*	·	-63.3*	-32.6%	-6.8%	-7.2%
COC1=CC(=O)C(C2CC(=O)c3c(O)cc(O)cc3O2)=CC1=O (stereo unspecified)	?	4.23µM*	·	?	28.2µM*	15.8µM*	28.2µM*
O=C(c1ccc2ncsc2c1)N1CCN(c2ccc(O)cc2)CC1	-10.6%	-18.5%	3.6%	-8.9	4.6%	11.2µM*	?
COc1ccc(C(=O)c2sc(Nc3cc(Cl)ccc3C)nc2N)cc1OC	-24.3%	·	·	·	·	·	·
CC1(C)Cc2c(c(N3CCOCC3)nc3sc(C(=O)Nc4cccc(Cl)c4)c(N)c23)CO1	-15.7%	?	-0.1%	-3.7	-3.1%[57.1 µM]	1.12µM*	3.55µM*
Cc1ccc(C(=O)NCCc2ccc(Cl)cc2)cc1-n1c(C)nc2cccnc21	-9.9%	·	·	·	·	·	·
Cc1nc(-n2nc(C)c(CCC(C)C)c2C)sc1C(=O)Nc1ccc(Br)cc1	4.4%	·	·	·	·	·	·
C=CCN1CCN(C(c2ccccc2)c2nnnn2CCC(C)C)CC1 (stereo unspecified)	-7.5%	2.67µM*	0.5%	-58.9*	?	3.5%	-4.0%
CC(=S)/C=C1\Sc2ccccc2N1C	?	26.7µM*	0.6%	·	-3.2%	?	14.1µM*
CCOc1ccccc1NC(=O)Cc1csc(COc2cccc(C)c2)n1	-8.1%	·	·	·	·	·	·
COc1cc(-c2cc3n(C)c(C)c(CCC(=O)NC4CCC(C)CC4)c(=O)n3n2)cc(OC)c1OC (stereo unspecified)	-36.6%	·	·	·	·	·	·
CC(C)N(Cc1ccccc1)C(=S)Nc1cccnc1	-14.4%	-5.2%	1.4%	-0.1	-1.8%	·	·
COc1ccc(Cn2c(=S)[nH]c3ccsc3c2=O)cc1	-16.9%	-10.4%	-1.1%	2.2	-2.4%	5.01µM*	5.62µM*
Cc1ccc(C)c(Cn2c3ccccc3c3cnn(CC(=O)NC(C)c4ccccc4)c(=O)c32)c1 (stereo unspecified)	-18.4%	·	·	·	·	·	·
Cc1ccc2oc3c(c(=O)c2c1)C(c1ccccc1F)N(CCCN(C)C)C3=O (stereo unspecified)	9.8%	·	·	·	·	·	·
CCC(Sc1nc2nccnc2c(=O)n1Cc1ccc(OC)cc1)C(=O)NC1CCCCC1 (stereo unspecified)	-20.0%	·	·	·	·	·	·
COc1cc(OC)c(NC(=O)N2CCc3cc(S(=O)(=O)N4CCC(C)CC4)ccc32)cc1Cl	-10.5%	·	·	·	·	·	·
O=c1c2sccc2[nH]c(=S)n1Cc1ccccc1	-13.1%	-19.6%	-5.8%	-4.6	-35.8%[57.1 µM]	14.1µM*	7.08µM*
Cc1nc(SCC(=O)O)c(C#N)c(C)c1CC(=O)c1ccccc1	-18.5%	-18.6%	1.2%	-0.6	-7.5%	5.62µM*	11.2µM*
CC1(C)Cc2c(C#N)c(NCCc3ccccc3)nc(-c3ccco3)c2CO1	?	?	0.8%	-19.0	-18.5%[57.1 µM]	?	12.6µM*
CN(C)/C=N/C(=S)Nc1ccccc1Cl	-4.7%	-13.6%	-1.0%	4.5	8.3%	·	·
Cc1nnc(N2CCN(c3ccccc3)CC2)[nH]c1=O	-21.6%	2.99µM*	1.2%	-54.9*	?	3.2%	-3.3%
SMILES	USP1 inh	PLK1 PBD block	USP2a inh	PI5P4K alpha inh	WRN helicase inh	TbPYK inh	TbPYK ADP-Glo
O=C(Nc1cccc(O)c1)c1ccccc1	-6.2%	-5.5%	0.4%	·	-9.1%	·	·
Cc1ccc(CN2CCN(/N=C/c3ccc(O)c(O)c3)CC2)cc1	-20.3%	?	-0.8%	-29.9	-4.0%	14.1µM*	15.8µM*
CN(C(=O)Cn1nc(Cc2cccnc2)c2ccccc2c1=O)c1cccc(C(F)(F)F)c1	-11.1%	·	·	·	·	·	·
Cc1ccc(/C=N/NC(=O)c2c(-c3ccccc3)noc2C)c(O)c1	·	·	3.0%	·	·	·	·
Cc1ccc(-n2c(SCC(=O)Nc3ccc4c(c3)OCO4)nnc2-c2cccs2)cc1	-10.5%	-4.9%	-0.2%	-12.5	-5.5%	1.78µM*	4.47µM*
COC(=O)/C(=C\c1c[nH]c2ccccc12)NC(C)=O	-10.8%	-4.7%	-3.9%	-3.6	7.8%	·	·
CCCC(=O)Nc1cc(S(=O)(=O)N2CCCCC2)ccc1N1CCOCC1	-13.6%	-7.0%	2.5%	4.6	-1.1%	·	·
CCOC(=O)CSc1nc2cc(OC)ccc2cc1C#N	-13.8%	-6.3%	0.5%	·	5.1%	·	·
O=P(c1ccccc1)(c1ccccc1)c1ccccc1C(Br)Br	0.5%	-10.6%	·	0.9	-14.0%	22.4µM*	31.6µM*
C=CCN1C(=O)/C(=c2\sc3nc(=O)c(Cc4ccccc4Cl)nn3c2=O)c2ccccc21	-13.9%	11.9µM*	2.8%	?	?	35.5µM*	39.8µM*
S=C1SCN(Cc2ccccc2)CN1Cc1ccco1	-20.4%	11.9µM*	·	-75.4*	-5.9%[11.6 µM]	?	?
Cc1oc2ccc(O)c(CN(C)Cc3ccccc3)c2c1C(=O)Nc1cccc(Cl)c1C	-8.4%	·	·	·	·	·	·
CCOc1ccccc1C1CC(=O)Nc2cc(OC)c(OC)cc21 (stereo unspecified)	-3.8%	3.1%	-0.1%	-4.3	-3.4%	·	·
COc1ccc2c(c1)NC(c1ccc(OCC(C)C)cc1)=NC(c1ccncc1)=N2	-12.9%	·	·	·	·	·	·
CC(CNc1nc2ccccc2c2nc(-c3ccccc3)nn12)c1ccccc1 (stereo unspecified)	1.5%	·	·	·	·	·	·
COc1ccc(CCNC(=O)CCCOc2ccc(Cl)cc2)cc1OC	-15.6%	-16.0%	1.4%	0.9	-28.0%	·	·
